Compound activity (PubChem BioAssay)
Shown are actives, neighbours in structure and some others; about 4.6% of the full set was active somewhere.
TRHR agonist – agonists of human TRH receptor | P34981 | activation, % at 2 µM | TRHR cells, calcium flux fluo-8, FDSS agonist mode | 0.18% of 360,000 active
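Read-out: compound-evoked intracellular calcium rise in TRHR cells, fluo-8 dye, kinetic FDSS fluorescence at 1 s/cycle following a 10-cycle baseline. Cells cultured overnight before dye loading (30 min–1.5 h, RT).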
D1 agonist – agonists of human D1 dopamine receptor; P21728; activation, % at 2 µM; 1% of 360,000 active; HEK293 T-REx D1 cells, calcium flux, agonist mode
Target sequence (P21728 whole entry, looked up): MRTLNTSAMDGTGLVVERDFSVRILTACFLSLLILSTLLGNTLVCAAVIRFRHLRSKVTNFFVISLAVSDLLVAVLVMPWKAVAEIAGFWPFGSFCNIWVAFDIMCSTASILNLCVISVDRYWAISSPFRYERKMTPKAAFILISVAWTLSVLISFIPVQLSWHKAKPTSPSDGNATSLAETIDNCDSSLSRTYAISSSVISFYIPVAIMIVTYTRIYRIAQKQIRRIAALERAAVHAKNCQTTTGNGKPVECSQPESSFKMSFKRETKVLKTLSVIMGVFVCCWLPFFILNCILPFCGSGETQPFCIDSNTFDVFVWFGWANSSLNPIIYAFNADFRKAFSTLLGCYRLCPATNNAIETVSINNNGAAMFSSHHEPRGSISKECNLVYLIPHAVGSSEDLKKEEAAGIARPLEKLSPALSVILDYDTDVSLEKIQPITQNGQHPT
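Agonism was scored from calcium flux recorded over 180 s (1 read/s) after pintool compound addition, following a 10-cycle baseline. Cells were inducible force-coupled HEK293 TREx D1, plated overnight at 30 C and loaded with no-wash calcium dye.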
D1 antag – human D1 dopamine receptor antagonism; 3.2% of 360,000 active; activity change, negative = inhibition, % at 10 µM; HEK293 TREx D1 cells, calcium flux, dopamine EC80; active compounds read low; P21728; in the data active = activity change below about -30%
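Compound effects on dopamine-evoked calcium signalling were measured in tetracycline-induced HEK293 Trex D1 cells. Dopamine at EC80 followed a 180 s compound pre-read, and fluorescence was tracked kinetically for 180 s more.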
TRHR PAM – allosterically enhances the human TRH receptor; enhancement, % at 2 µM; P34981; TRHR cells, fluo-8 calcium fluorescence, EC20 TRH enhancement; 0.66% of 360,000 active; in the data active = enhancement above about 30%
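TRHR-expressing cells loaded with fluo-8 calcium dye were read kinetically (ex 480/em 530) during compound addition, then stimulated with an EC20 of TRH (10 nM final). Enhancement of the Gq-mediated intracellular calcium response was scored.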
D1 PAM – enhances dopamine response at the human D1 receptor. P21728. HEK293 TREx D1 cells, calcium flux, dopamine EC20 potentiation. potentiation, % at 10 µM. 0.036% of 360,000 active. AID 504651; in the data active = potentiation above about 30%
Large screens that a line does not name were inactive; ! = repeats disagree. Cut-off read from the data, not from the text of the source, unless noted: active = activation above about 30%; inactive = the rest.

Cc1ccc(C(=O)NCc2nnnn2-c2ccc(C)c(C)c2)cc1	none
CN(C)C(/C=C/Nc1ccccc1F)=C(C#N)C#N	D1 antag -33.9
COc1cccc(N2CC(NC(=O)c3cccc(OC)c3OC)CC2=O)c1 (stereo not given)	none (no result: D1 antag)
Cc1ccc(NC(=O)C2CCCN(C(=O)c3cnn(-c4ccccc4)c3-n3cccc3)C2)cc1 (stereo not given)	none
O=C(Nc1nnc(-c2ccncc2)o1)C1CCCCC1	none
Cc1cccc(-c2cc(C(=O)Nc3ccncc3)c3ccccc3n2)c1	D1 antag -41.1
Cc1csc2c(N3CCN(C(=O)Nc4ccccc4)CC3)ncnc12	none
Cc1ccc(-c2noc(C3CC(=O)N(c4ccc5c(c4)OCCO5)C3)n2)cc1 (stereo not given)	none
CCCCOc1ccc(CONS(=O)(=O)c2ccc(NC(C)=O)cc2)cc1Cl	D1 agonist 135.5
CCn1cc(CN2CCCC(CO)(Cc3ccc(F)cc3)C2)c2ccccc21 (stereo not given)	D1 agonist 31
COc1cccc(C(=O)NCCSc2c(C)[nH]c3ccccc23)c1OC	D1 antag -37.9
O=C(COc1ccc(Br)cc1)NCCN1CCCC1	TRHR PAM 30.5
COc1ccc(CCCc2nnc(SCC(=O)Nc3ccc(C)c(C)c3)o2)cc1	D1 antag -32!
Cc1ccc(-c2cn3nc(-c4ccccc4)c(-c4ccccc4)nc3n2)cc1	D1 agonist 43.2
CCCC(=O)N1CC(=O)Nc2ccc(C)cc2C1c1ccc(F)cc1 (stereo not given)	D1 antag -87.9
Cc1ccc(-c2c(C(=O)N3CCN(c4cccc(C)c4)C(C)C3)oc(=O)c3ccccc23)cc1 (stereo not given)	D1 antag -37
CCCCn1c(/C=C/c2ccco2)nc2ccccc21	D1 agonist 30
Cc1ccc(CNCc2cccn2-c2nnc(N3CCCC3)s2)cc1	none
COc1ccc(CNC(=O)CCS(=O)(=O)c2cc3c4c(c2)CCN4C(=O)CC3)cc1OC	none
Cc1cc(C)c(Cn2c3ccccc3c3cnn(CC(=O)NCc4ccc(Cl)cc4)c(=O)c32)c(C)c1	none
Cc1cc(C)c2c(n1)sc1c(=O)n(-c3cc(Cl)ccc3C)nnc12	none
O=C(Cn1cnc2nc3c(cc2c1=O)CCCC3)N1CCN(c2ccccc2)CC1	TRHR PAM 31.8
N#C/C(=C\c1ccc(O)cc1)C(=O)NCc1ccccc1	none
CC(Oc1ccccc1Cl)C(=O)Nc1ccc(S(=O)(=O)N2CCCC2)cc1 (stereo not given)	TRHR PAM 34
O=S(=O)(NCCc1nnc2ccc(SCc3cccc(Cl)c3)nn12)c1ccccc1	none
Cc1ccccc1NC(=O)c1cccc(N2C(=O)C3CCCCC3C2=O)c1 (stereo not given)	D1 antag -30
CCc1nn2c(=O)cc(COC(=O)c3cccc(NC(=O)c4ccccc4C)c3)nc2s1	none
O=C(Nc1ccc2oc(-c3ccncc3)nc2c1)c1ccccc1Cl	D1 antag -71.4
CCOc1ccc(C(=O)Nc2ccc(S(=O)(=O)Nc3nc(C)cc(C)n3)cc2)cc1OC	none
Cc1cc(OCC(=O)Nc2ccc(S(=O)(=O)N3CCN(C)CC3)cc2)ccc1Cl	none
C=C(C)c1cccc(C(C)(C)NC(=O)Nc2ccc(C)cn2)c1	D1 agonist 30
Cc1ccc2c(c1)C(c1ccccc1)N(C(=O)c1ccccc1F)CC(=O)N2 (stereo not given)	none
Cc1[nH]n(-c2ccccc2)c(=O)c1N=Nc1ccc(C(=O)O)cc1	none
O=C(CN1c2ccccc2Sc2ccccc21)NNC(=O)Nc1ccc(Cl)c(Cl)c1	none
COc1ccc(CCNC(=O)C2c3ccccc3C(=O)N2Cc2ccccc2)cc1OC (stereo not given)	none
O=C(COC(=O)c1cc([N+](=O)[O-])ccc1N1CCOCC1)Nc1ccccc1OC(F)F	D1 antag -31
COc1ccc(NC(=O)c2cccc(N3C(=O)C4C5C=CC(C5)C4C3=O)c2)c(OC)c1 (stereo not given)	none
CS(=O)(=O)c1ncc(Cl)c(C(=O)Nc2ccc(N3CCOCC3)cc2)n1	D1 antag -35
O=C(NC1CC(=O)N(c2ccc(F)cc2)C1)c1ccc(S(=O)(=O)N2CCCCC2)cc1 (stereo not given)	none (no result: D1 antag)
CCOC(=O)c1ccc(NC(=O)Cn2nnc(-c3ccc(C(F)(F)F)cc3)n2)cc1	TRHR PAM 44
Cc1nn(-c2ccccc2)c(C)c1/C=C/C(=O)OCC(=O)Nc1ccc(C(N)=O)cc1	none
Cc1cccc(NCc2nc3ccccc3n2CCOc2ccccc2C)c1	none
COc1ccc(/C=C\c2onc(C)c2S(=O)(=O)N2CCC(C(=O)Nc3ccc(Cl)cc3)CC2)cc1	none
N#C/C(=C/c1ccc(-c2ccccc2[N+](=O)[O-])o1)C(N)=O	D1 antag -41.0
O=C(COc1ccccc1Cl)OCc1cc(=O)n2nc(C3CC3)sc2n1	none
Oc1ccc(-c2cc(-c3ccc(O)cc3)nc(-c3ccccc3)n2)cc1	D1 antag -40
CCOC(=O)c1c(C)[nH]c(CCC(=O)NCc2ccc(N(C)C)cc2)c1C	none
COC(=O)c1ccccc1NC(=O)CSc1ncccn1	none
COc1ccccc1-c1nnc(SCC(=O)NC2CCCCC2)n1C	none
Cc1ccc(-n2ncc(C(=O)NCCCN3CCc4ccccc4C3)c2C2CCN(C(=O)OC(C)(C)C)CC2)c(C)c1	none
c1ccc(-n2c(SCC3CCCCO3)nnc2-c2cccs2)cc1 (stereo not given)	D1 antag -32
Cc1cc(C)c(NC(=O)Cn2ccn(-c3cccc(Cl)c3)c(=O)c2=O)c(C)c1	none
O=C(C1CCN(S(=O)(=O)Cc2ccccc2)CC1)N1CCN(c2ncccn2)CC1	none
CCn1nc(C)c2c(-c3ccccc3)cc(=O)n(C(C)C(=O)NCc3ccc(C)cc3)c21 (stereo not given)	none
CCN(CC(=O)NCc1cccs1)C(=O)C1CC(=O)N(c2ccc(OC)cc2OC)C1 (stereo not given)	D1 antag -34
COC(=O)C1=C(C)N(C)C(C)=C(C(=O)OC)C1c1ccc(C(=O)OC)cc1	none
O=S(=O)(N/N=C/c1ccc(OC2CSC2)cc1)c1ccccc1	D1 agonist 47.3
COc1ccc(N(C)S(=O)(=O)c2cccc(C(=O)Nc3ccc4c(c3)OCCO4)c2)cc1	D1 antag -34.9
COc1cccc(-c2nn(C)c3sc(C(=O)NCCc4cccc(C)c4)cc23)c1	D1 agonist 46
